Legend:
Assay in all cases: yeast three-hybrid, YBZ-1, SC-Leu-His + 0.5 mM 3-AT, 4 days
Details in all cases: tags: N-Gal4 AD-HA kept; label: inside an RPR1-promoter hybrid RNA with tandem MS2 sites; ssRNA
[1] = molecular target: PUM1 PUF domain R4-GWP (Homo sapiens, UniProt Q14671 828-1176, N971G;H972W;Q975P)
Procedure, shortened: (§1)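 Each repeat of the Pumilio-1 PUF domain was randomized at its three base-contacting residues, and these libraries were co-expressed from a centromeric plasmid with matching RNA elements in strain YBZ-1. After four days on SC-Leu (input) or SC-Leu-His + 0.5 mM 3-AT (selection), the repeat regions were PCR-amplified and Illumina-sequenced. The interaction score compares variant frequency between input and selection as a log change, computed in log2 with a pseudocount of 1 for absent variants.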

[2] = molecular target: PUM1 PUF domain R5-KSM (Homo sapiens, UniProt Q14671 828-1176, C1007K;R1008S;Q1011M)
Procedure, shortened: as §1

[3] = molecular target: PUM1 PUF domain R7-KSS (Homo sapiens, UniProt Q14671 828-1176, S1079K;N1080S;E1083S)
Procedure, shortened: as §1

[4] = molecular target: PUM1 PUF domain R7-KRA (Homo sapiens, UniProt Q14671 828-1176, S1079K;N1080R;E1083A)
Procedure, shortened: as §1

[5] = molecular target: PUM1 PUF domain R7-GCL (Homo sapiens, UniProt Q14671 828-1176, S1079G;N1080C;E1083L)
Procedure, shortened: as §1

[6] = molecular target: PUM1 PUF domain R1-HKR (Homo sapiens, UniProt Q14671 828-1176, S863H;R864K;Q867R)
Procedure, shortened: as §1

[7] = molecular target: PUM1 PUF domain R1-TLE (Homo sapiens, UniProt Q14671 828-1176, S863T;R864L;Q867E)
Procedure, shortened: as §1

[8] = molecular target: PUM1 PUF domain R1-RQE (Homo sapiens, UniProt Q14671 828-1176, S863R;R864Q;Q867E)
Procedure, shortened: as §1

[9] = molecular target: PUM1 PUF domain R1-KCT (Homo sapiens, UniProt Q14671 828-1176, S863K;R864C;Q867T)
Procedure, shortened: as §1

[10] = molecular target: PUM1 PUF domain R2-LWD (Homo sapiens, UniProt Q14671 828-1176, N899L;Y900W;Q903D)
Procedure, shortened: as §1

With “GGCUAGAACUAGUGGAUCCCCCGGCGCCCGGCGGCUCGAGCCCGGGUAAGUGUAUAUAGUCUGCAUGCCGCCGGGCGCCAUGCCUGCAGGUCGACUCUAGAAAACAUG” the binding signal [1] was 7.78 log2 enrichment (interaction score).
For “GGCUAGAACUAGUGGAUCCCCCGGCGCCCGGCGGCUCGAGCCCGGGUAAGUGUCAAUAGUCUGCAUGCCGCCGGGCGCCAUGCCUGCAGGUCGACUCUAGAAAACAUG”, the binding signal [2] was 3.66 log2 enrichment (interaction score).
“GGCUAGAACUAGUGGAUCCCCCGGCGCCCGGCGGCUCGAGCCCGGGUAAGUCUAAAUAGUCUGCAUGCCGCCGGGCGCCAUGCCUGCAGGUCGACUCUAGAAAACAUG” was tested, and the binding signal [3] was 2.54 log2 enrichment (interaction score) and the binding signal [4] was 5.25 log2 enrichment (interaction score).
In the case of “GGCUAGAACUAGUGGAUCCCCCGGCGCCCGGCGGCUCGAGCCCGGGUAAGUUUAAAUAGUCUGCAUGCCGCCGGGCGCCAUGCCUGCAGGUCGACUCUAGAAAACAUG”, the binding signal [5] is reported as 2.65 log2 enrichment (interaction score), the binding signal [3] is reported as 4.3 log2 enrichment (interaction score) and the binding signal [4] is reported as 3.25 log2 enrichment (interaction score).
“GGCUAGAACUAGUGGAUCCCCCGGCGCCCGGCGGCUCGAGCCCGGGUAAGUGUAAAUUGUCUGCAUGCCGCCGGGCGCCAUGCCUGCAGGUCGACUCUAGAAAACAUG” was tested, and the binding signal [6] was 3.25 log2 enrichment (interaction score) and the binding signal [7] was 4.15 log2 enrichment (interaction score).
“GGCUAGAACUAGUGGAUCCCCCGGCGCCCGGCGGCUCGAGCCCGGGUAAGUGUAAAUCGUCUGCAUGCCGCCGGGCGCCAUGCCUGCAGGUCGACUCUAGAAAACAUG” was tested, and the binding signal [8] was 2.21 log2 enrichment (interaction score) and the binding signal [9] was 6.39 log2 enrichment (interaction score).
“GGCUAGAACUAGUGGAUCCCCCGGCGCCCGGCGGCUCGAGCCCGGGUAAGUGUAAAUAGUCUGCAUGCCGCCGGGCGCCAUGCCUGCAGGUCGACUCUAGAAAACAUG” was tested, and the binding signal [1] was 6.31 log2 enrichment (interaction score).
“GGCUAGAACUAGUGGAUCCCCCGGCGCCCGGCGGCUCGAGCCCGGGUAAGUGUACAUAGUCUGCAUGCCGCCGGGCGCCAUGCCUGCAGGUCGACUCUAGAAAACAUG” was tested, and the binding signal [1] was 7 log2 enrichment (interaction score).
For “GGCUAGAACUAGUGGAUCCCCCGGCGCCCGGCGGCUCGAGCCCGGGUAAGUGUAAAAAGUCUGCAUGCCGCCGGGCGCCAUGCCUGCAGGUCGACUCUAGAAAACAUG”, the binding signal [10] was 5.97 log2 enrichment (interaction score).
In the case of “GGCUAGAACUAGUGGAUCCCCCGGCGCCCGGCGGCUCGAGCCCGGGUAAGUGUAAAUGGUCUGCAUGCCGCCGGGCGCCAUGCCUGCAGGUCGACUCUAGAAAACAUG”, the binding signal [8] is reported as 1.2 log2 enrichment (interaction score), the binding signal [9] is reported as 3.31 log2 enrichment (interaction score) and the binding signal [7] is reported as 3.5 log2 enrichment (interaction score).

Reference: article PMC8384837, “Expanding the binding specificity for RNA recognition by a PUF domain”
